Test results reported in PubChem BioAssay (EPA / NIEHS).
Inconclusive results are not listed. Active and inactive are the calls of the source. Rule for the calls, unless noted: active = hit-call score of the fitted dose curve at least 0.9, where 1 is the maximum; inconclusive = response in the unintended direction; inactive = score below 0.9.

Experiments:
[1] = biological target: human CYP19A1, CYP19A1 (gene 1588) (UniProt P11511); assay: NVS_ADME_hCYP19A1: NovaScreen (NVS) CYP450-related Enzyme Activity (ADME) Assay for human CYP19A1 (AID 2283098)
Summary of the method: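 Compounds were first screened at 10 uM in duplicate against purified enzyme, with a fluorogenic substrate and fluorescence intensity detection after 0.5 h. Inhibition appears as reduced signal against acetonitrile control.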

[2] = biological target: human CYP2D6, CYP2D6 (gene 1565) (UniProt P10635); assay: NVS_ADME_hCYP2D6: NovaScreen (NVS) CYP450-related Enzyme Activity (ADME) Assay for human CYP2D6 (AID 2283107)
Summary of the method: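 Compounds were first tested in duplicate at 10 uM against recombinant enzyme produced in insect cells, with substrate turnover measured by fluorescence after 1 hour. Decreased signal, referenced to acetonitrile vehicle, was taken as reduced enzyme activity. Active chemicals went on to concentration-response testing.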

rat CYP2C6, gene 293989 = assay: NVS_ADME_rCYP2C6: NovaScreen (NVS) CYP450-related Enzyme Activity (ADME) Assay for rat CYP2C6 (AID 2283120)
Summary of the method: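 Compounds first tested in duplicate at 10 uM, hits (e.g. 30% inhibition) re-run in singleton dose series to a 20 uM top concentration. Enzyme activity of recombinant rat CYP2C6 measured via fluorescent substrate turnover after 1 h; acetonitrile baseline.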

rat CYP3A1, gene 25642 = assay: NVS_ADME_rCYP3A1: NovaScreen (NVS) CYP450-related Enzyme Activity (ADME) Assay for rat CYP3A1 (AID 2283126)
Summary of the method: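 Compounds went first at 10 uM duplicate, then to series with 20 uM maximum. Fluorescence from substrate turnover by the recombinant enzyme was measured 0.5 h post-dosing, inhibition scored against acetonitrile vehicle.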

[3] = biological target: rat Peripheral-type Benzodiazepine Receptor (PBR), Tspo (gene 24230) (UniProt P16257); assay: NVS_MP_rPBR: NovaScreen (NVS) Membrane Protein Assay for rat Peripheral-type Benzodiazepine Receptor (PBR) (AID 2283335)
Summary of the method: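 Single-concentration duplicate screening at 25 uM preceded concentration-series retesting of actives. Binding of a specific radioligand to rat kidney membrane PBR was read by filtration radiodetection after 1 h, with plate-wise positive and negative controls.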

[4] = CCTE_Shafer_MEA_dev_firing_rate_mean: CCTE's Neural Network Formation Assay for Mean Firing Rate, Shafer Lab (AID 2284031; active = hit-call score of the fitted dose curve at least 0.9, where 1 is the maximum; inactive = score below 0.9;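 note: curve fitted for loss of firing so AC50 reflects decreased mean firing rate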)
Summary of the method: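 Extracellular spike frequency, AUC over DIV 5–12 recordings, in rat cortical neuron MEA cultures dosed from plating; loss direction vs DMSO.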

[5] = CCTE_Shafer_MEA_dev_per_burst_spike_percent: CCTE's Neural Network Formation Assay for Percent of Spikes in a Burst, Shafer Lab (AID 2284032; active = hit-call score of the fitted dose curve at least 0.9, where 1 is the maximum; inactive = score below 0.9;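 note: fitted as a decrease in burst spike percentage below DMSO baseline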)
Summary of the method: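 Value is trapezoidal AUC over recordings on days 5, 7, 9 and 12 of the well-mean fraction of spikes falling in single-electrode bursts; rat cortical cultures exposed continuously from plating, treatment renewed DIV 5 and 9, fitted downward against DMSO.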

[6] = CCTE_Shafer_MEA_dev_active_electrodes_number: CCTE's Neural Network Formation Assay for Number of Active Electrodes, Shafer Lab (AID 2284040);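 note: potency for loss of active electrodes versus DMSO so lower counts are hits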
Summary of the method: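 Developing rat cortical networks on MEAs, exposed DIV 0–12. Value is the AUC of active-electrode counts (≥5 spikes/min) from days 5, 7, 9, 12, relative to DMSO.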

[7] = CCTE_Shafer_MEA_dev_burst_rate: CCTE's Neural Network Formation Assay for Burst Rate, Shafer Lab (AID 2284042; active = hit-call score of the fitted dose curve at least 0.9, where 1 is the maximum; inactive = score below 0.9;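 note: potency for loss of burst rate below DMSO control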)
Summary of the method: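 Developmental network assay measuring how 12-day exposure of rat cortical neuron cultures alters bursting on extracellular MEA recordings. Values are AUC of well-mean burst rate across four recording days, relative to DMSO vehicle.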

[8] = CCTE_Shafer_MEA_dev_bursting_electrodes_number: CCTE's Neural Network Formation Assay for Number of Bursting Electrodes, Shafer Lab (AID 2284043);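 note: potency is for loss of bursting electrodes relative to DMSO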
Summary of the method: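 Counted: electrodes with burst rate ≥1 per 2 min in each well. Cells: primary rat cortex, 1.5 x 10^5/well, on 16-electrode MEA wells. Exposure: DIV 0–12, compound renewed DIV 5 and 9. Recording days 5, 7, 9, 12; AUC vs DMSO baseline.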

[9] = CCTE_Shafer_MEA_dev_per_burst_interspike_interval: CCTE's Neural Network Formation Assay for Burst Interspike Interval, Shafer Lab (AID 2284044; active = hit-call score of the fitted dose curve at least 0.9, where 1 is the maximum; inactive = score below 0.9;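 note: potency for a decrease of within-burst interspike interval below DMSO level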)
Summary of the method: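 Developmental network-formation MEA in primary rat cortical cultures with exposure spanning days 0–12. Within-burst ISI is averaged per well and integrated across recording days by area under the curve, with DMSO as negative control baseline.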

[10] = CCTE_Shafer_MEA_dev_burst_duration_mean: CCTE's Neural Network Formation Assay for Mean Burst Duration, Shafer Lab (AID 2284045; active = hit-call score of the fitted dose curve at least 0.9, where 1 is the maximum; inactive = score below 0.9;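 note: curve fitted for loss meaning shorter burst duration than DMSO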)
Summary of the method: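 Network-formation assay in primary rat cortical neurons; treatment spans twelve days of development. Mean burst duration per well is integrated by trapezoidal AUC and fitted in the loss-of-signal direction against DMSO baseline.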

[11] = CCTE_Shafer_MEA_dev_interburst_interval_mean: CCTE's Neural Network Formation Assay for Mean Interburst Interval, Shafer Lab (AID 2284046; active = hit-call score of the fitted dose curve at least 0.9, where 1 is the maximum; inactive = score below 0.9;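 note: well-mean interburst interval of bursting electrodes as AUC over four recording days; curve fitted for decrease in interburst interval relative to DMSO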)
Summary of the method: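 Network formation assay in primary rat cortical cultures, exposed from DIV 0 to 12. Mean interburst interval per well, integrated as AUC over four recordings.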

[12] = CCTE_Shafer_MEA_dev_inter_network_spike_interval_mean: CCTE's Neural Network Formation Assay for Mean Inter-network Spike Interval, Shafer Lab (AID 2284047; active = hit-call score of the fitted dose curve at least 0.9, where 1 is the maximum; inactive = score below 0.9)
Summary of the method: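 Compound was given at plating to primary rat cortical neurons and renewed with full medium changes on DIV 5 and 9. Extracellular activity was recorded on days 5, 7, 9, 12; AUC values were fitted for loss relative to DMSO control.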

[13] = CCTE_Shafer_MEA_dev_network_spike_number: CCTE's Neural Network Formation Assay for Number of Network Spikes, Shafer Lab (AID 2284048; active = hit-call score of the fitted dose curve at least 0.9, where 1 is the maximum; inactive = score below 0.9;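 note: synchronized bursts across electrodes counted on days 5 7 9 12 and integrated as AUC; fit as a loss of signal meaning fewer network spikes than DMSO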)
Summary of the method: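 Extracellular recordings from 16-electrode wells track network formation in rat cortical cultures under continuous treatment from plating. The endpoint is network spike number, expressed as AUC across DIV 5–12 relative to DMSO vehicle.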

[14] = biological target: rat Oxytocin Receptor (OXT), Oxtr (gene 25342) (UniProt P70536); assay: NVS_GPCR_rOXT: NovaScreen (NVS) G Protein-Coupled Receptor Assay for rat Oxytocin Receptor (OXT) (AID 2283330)
Summary of the method: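 Binding to rat uterine membrane receptor was followed by scintillation counting of filter-trapped radioligand after 1 h. A 25 uM duplicate single-point screen preceded concentration series with a top of 50 uM. Signal loss was analysed relative to DMSO.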

[15] = biological target: human Ephrin type-A Receptor 2 (EphA2), EPHA2 (gene 1969) (UniProt P29317); assay: NVS_ENZ_hEphA2: NovaScreen (NVS) Enzymatic Assay for human Ephrin type-A Receptor 2 (EphA2) (AID 2283155)
Summary of the method: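 Enzyme activity of recombinant EphA2 read by fluorescence after mobility-shift separation, 1 h after dosing. Chemicals first tested at 25 uM (duplicate); those passing threshold run as concentration series, top 50 uM, single replicate, relative to DMSO.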

[16] = biological target: human p21 Activated Kinase 4 (PAK4), PAK4 (gene 10298) (UniProt O96013); assay: NVS_ENZ_hPAK4: NovaScreen (NVS) Enzymatic Assay for human p21 Activated Kinase 4 (PAK4) (AID 2283189)
Summary of the method: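 Extracted PAK4 enzyme activity read by fluorescence with mobility-shift separation 1 h after chemical addition. Duplicate single-concentration screen at 25 uM, DMSO as negative control.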

[17] = biological target: human Protein Tyrosine Phosphatase Receptor Type C (PTPRC), PTPRC (gene 5788) (UniProt P08575); assay: NVS_ENZ_hPTPRC: NovaScreen (NVS) Enzymatic Assay for human Protein Tyrosine Phosphatase Receptor Type C (PTPRC) (AID 2283212)
Summary of the method: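 Absorbance-based phosphatase activity of human PTPRC protein extracted from yeast was measured 1 h post-dosing. Compounds first tested at 25 uM in duplicate, then those passing threshold in singleton concentration series to 50 uM.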

[18] = biological target: human Acetylcholinesterase (AChE), ACHE (gene 43) (UniProt P22303); assay: NVS_ENZ_hAChE: NovaScreen (NVS) Enzymatic Assay for human Acetylcholinesterase (AChE) (AID 2283129)
Summary of the method: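 Actives from a duplicate single-point screen (25 uM) were followed up in concentration series. Enzyme activity read by absorbance (colorimetric) 0.33 hour after dosing, cell-free, normalized to DMSO, with loss of signal scored.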

human p21 Activated Kinase 4 (PAK4), PAK4 (gene 10298), sequence (O96013 whole entry, looked up): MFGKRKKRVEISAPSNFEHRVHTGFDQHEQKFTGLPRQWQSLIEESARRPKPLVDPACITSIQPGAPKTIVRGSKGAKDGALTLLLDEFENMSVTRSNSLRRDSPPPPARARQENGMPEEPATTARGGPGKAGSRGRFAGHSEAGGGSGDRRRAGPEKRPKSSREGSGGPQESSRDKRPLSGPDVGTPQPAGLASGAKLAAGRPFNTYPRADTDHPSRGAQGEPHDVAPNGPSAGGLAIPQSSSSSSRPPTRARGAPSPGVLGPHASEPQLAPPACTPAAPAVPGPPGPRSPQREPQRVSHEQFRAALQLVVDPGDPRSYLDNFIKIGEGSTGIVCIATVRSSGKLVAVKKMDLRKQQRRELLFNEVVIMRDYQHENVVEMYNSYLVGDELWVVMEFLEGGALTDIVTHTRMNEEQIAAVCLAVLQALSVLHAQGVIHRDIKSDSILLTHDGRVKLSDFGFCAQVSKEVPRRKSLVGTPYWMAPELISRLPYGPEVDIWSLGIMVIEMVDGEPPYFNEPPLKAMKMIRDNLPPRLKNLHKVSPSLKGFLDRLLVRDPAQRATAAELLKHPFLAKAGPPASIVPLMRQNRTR
rat Oxytocin Receptor (OXT), Oxtr (gene 25342), sequence (P70536 whole entry, looked up): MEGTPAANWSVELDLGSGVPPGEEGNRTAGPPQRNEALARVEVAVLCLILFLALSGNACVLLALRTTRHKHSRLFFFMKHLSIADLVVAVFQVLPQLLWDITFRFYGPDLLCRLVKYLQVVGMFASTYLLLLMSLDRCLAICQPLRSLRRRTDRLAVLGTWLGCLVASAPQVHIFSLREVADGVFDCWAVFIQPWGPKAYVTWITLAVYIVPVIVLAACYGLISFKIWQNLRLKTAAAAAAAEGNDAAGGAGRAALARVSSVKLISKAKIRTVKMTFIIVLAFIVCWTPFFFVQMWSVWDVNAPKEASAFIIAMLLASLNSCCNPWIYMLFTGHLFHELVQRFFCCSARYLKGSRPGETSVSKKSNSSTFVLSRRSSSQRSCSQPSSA
human Protein Tyrosine Phosphatase Receptor Type C (PTPRC), PTPRC (gene 5788), sequence (P08575 whole entry, looked up): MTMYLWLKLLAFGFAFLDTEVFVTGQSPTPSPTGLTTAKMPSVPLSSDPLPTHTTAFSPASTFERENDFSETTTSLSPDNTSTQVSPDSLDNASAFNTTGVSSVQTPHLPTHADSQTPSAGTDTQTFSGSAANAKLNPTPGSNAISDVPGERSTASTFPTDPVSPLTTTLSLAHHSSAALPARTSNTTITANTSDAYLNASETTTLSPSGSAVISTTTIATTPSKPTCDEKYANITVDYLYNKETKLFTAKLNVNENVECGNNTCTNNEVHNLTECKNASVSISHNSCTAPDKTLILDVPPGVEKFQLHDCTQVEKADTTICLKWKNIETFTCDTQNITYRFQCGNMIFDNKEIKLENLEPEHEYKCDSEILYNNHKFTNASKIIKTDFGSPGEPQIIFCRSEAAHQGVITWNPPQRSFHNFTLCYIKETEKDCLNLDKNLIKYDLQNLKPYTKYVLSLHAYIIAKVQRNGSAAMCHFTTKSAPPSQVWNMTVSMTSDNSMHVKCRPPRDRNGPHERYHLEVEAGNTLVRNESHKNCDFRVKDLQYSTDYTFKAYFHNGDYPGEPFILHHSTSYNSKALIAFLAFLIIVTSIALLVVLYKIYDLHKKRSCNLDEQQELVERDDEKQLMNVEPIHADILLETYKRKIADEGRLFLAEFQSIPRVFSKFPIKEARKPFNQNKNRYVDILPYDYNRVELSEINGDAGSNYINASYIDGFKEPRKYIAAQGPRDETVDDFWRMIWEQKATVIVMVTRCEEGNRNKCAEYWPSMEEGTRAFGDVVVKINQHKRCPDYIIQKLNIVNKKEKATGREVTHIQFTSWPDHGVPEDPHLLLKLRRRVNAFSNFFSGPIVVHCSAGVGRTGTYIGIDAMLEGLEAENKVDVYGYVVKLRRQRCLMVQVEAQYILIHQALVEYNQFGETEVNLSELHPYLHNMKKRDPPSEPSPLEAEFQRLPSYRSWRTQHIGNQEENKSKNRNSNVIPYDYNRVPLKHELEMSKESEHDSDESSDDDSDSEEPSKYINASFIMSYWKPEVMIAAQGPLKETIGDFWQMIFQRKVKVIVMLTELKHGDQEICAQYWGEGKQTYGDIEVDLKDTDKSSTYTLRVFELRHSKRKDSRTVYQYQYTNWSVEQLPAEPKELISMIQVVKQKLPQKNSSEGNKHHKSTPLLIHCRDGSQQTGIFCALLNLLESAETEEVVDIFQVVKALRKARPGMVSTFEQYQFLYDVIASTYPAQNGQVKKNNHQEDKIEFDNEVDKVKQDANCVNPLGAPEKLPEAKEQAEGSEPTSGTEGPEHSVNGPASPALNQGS
human Acetylcholinesterase (AChE), ACHE (gene 43), sequence (P22303 whole entry, looked up): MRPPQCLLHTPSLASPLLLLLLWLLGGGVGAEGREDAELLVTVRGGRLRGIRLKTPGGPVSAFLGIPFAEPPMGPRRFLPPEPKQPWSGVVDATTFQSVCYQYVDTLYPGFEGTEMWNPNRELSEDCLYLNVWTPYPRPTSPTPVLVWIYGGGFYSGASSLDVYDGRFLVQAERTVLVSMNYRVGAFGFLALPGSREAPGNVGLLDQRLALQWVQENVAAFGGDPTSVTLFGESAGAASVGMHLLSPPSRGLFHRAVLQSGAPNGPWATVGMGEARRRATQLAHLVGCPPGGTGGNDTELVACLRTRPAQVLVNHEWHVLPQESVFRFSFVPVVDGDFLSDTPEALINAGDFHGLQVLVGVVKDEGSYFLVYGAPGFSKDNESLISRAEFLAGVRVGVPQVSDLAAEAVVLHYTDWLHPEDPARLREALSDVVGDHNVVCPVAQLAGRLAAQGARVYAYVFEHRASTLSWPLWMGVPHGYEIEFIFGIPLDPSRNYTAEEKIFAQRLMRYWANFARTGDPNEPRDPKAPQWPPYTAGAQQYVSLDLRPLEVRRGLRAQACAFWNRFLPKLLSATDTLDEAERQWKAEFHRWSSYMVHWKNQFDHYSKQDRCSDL
human Ephrin type-A Receptor 2 (EphA2), EPHA2 (gene 1969), sequence (P29317 whole entry, looked up): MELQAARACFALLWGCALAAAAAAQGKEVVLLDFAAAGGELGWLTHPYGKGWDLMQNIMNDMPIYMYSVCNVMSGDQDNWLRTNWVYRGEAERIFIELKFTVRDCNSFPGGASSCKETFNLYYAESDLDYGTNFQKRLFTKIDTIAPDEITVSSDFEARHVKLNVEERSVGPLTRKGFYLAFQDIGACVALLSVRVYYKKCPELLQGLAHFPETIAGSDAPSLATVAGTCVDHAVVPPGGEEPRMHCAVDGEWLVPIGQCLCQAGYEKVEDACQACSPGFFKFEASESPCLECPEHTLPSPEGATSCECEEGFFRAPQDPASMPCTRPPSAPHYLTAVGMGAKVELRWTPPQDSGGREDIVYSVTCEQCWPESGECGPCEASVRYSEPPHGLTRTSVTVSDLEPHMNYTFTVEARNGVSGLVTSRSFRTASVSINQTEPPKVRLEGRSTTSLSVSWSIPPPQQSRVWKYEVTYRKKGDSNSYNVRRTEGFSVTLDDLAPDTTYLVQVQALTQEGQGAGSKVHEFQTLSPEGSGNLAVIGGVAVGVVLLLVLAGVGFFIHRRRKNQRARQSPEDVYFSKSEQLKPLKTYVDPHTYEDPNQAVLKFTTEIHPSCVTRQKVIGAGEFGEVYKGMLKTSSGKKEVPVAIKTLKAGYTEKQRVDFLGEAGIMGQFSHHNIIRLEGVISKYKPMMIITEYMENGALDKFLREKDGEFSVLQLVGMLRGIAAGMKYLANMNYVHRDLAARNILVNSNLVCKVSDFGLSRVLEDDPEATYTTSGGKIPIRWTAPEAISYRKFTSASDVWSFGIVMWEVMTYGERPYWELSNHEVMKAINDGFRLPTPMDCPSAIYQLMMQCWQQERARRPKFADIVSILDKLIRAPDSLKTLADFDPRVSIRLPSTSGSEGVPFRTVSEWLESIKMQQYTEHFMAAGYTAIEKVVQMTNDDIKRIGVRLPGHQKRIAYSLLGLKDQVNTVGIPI
human CYP19A1, CYP19A1 (gene 1588), sequence (P11511 whole entry, looked up): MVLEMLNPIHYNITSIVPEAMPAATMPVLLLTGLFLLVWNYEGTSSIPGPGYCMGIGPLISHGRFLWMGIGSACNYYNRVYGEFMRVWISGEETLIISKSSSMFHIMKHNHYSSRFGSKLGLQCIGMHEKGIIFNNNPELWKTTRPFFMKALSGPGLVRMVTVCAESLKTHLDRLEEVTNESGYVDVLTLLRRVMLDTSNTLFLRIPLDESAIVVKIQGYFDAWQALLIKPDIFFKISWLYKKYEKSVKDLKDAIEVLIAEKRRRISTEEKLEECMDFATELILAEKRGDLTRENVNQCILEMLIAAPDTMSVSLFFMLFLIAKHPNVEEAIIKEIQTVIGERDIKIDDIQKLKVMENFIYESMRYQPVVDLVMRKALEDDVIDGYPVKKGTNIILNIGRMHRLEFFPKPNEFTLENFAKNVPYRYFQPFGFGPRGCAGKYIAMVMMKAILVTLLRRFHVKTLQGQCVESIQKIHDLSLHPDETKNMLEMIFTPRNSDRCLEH
rat Peripheral-type Benzodiazepine Receptor (PBR), Tspo (gene 24230), sequence (P16257 whole entry, looked up): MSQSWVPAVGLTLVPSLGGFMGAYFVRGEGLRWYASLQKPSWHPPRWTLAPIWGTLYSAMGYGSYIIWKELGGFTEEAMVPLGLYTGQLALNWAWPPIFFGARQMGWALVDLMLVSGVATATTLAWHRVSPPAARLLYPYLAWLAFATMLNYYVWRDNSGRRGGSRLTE
human CYP2D6, CYP2D6 (gene 1565), sequence (P10635 whole entry, looked up): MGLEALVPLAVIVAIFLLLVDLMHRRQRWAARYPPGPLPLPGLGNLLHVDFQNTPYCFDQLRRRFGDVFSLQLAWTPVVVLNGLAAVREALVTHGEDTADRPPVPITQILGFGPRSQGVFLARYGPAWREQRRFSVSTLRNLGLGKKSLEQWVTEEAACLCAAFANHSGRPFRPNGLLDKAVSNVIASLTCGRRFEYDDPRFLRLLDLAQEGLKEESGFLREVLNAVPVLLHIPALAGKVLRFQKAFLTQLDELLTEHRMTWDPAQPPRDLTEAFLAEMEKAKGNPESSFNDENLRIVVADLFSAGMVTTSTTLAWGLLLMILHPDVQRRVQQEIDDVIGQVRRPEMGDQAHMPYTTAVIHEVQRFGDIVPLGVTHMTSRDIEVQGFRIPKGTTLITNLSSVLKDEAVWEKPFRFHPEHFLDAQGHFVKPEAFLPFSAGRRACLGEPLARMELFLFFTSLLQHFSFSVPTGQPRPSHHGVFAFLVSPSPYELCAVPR

SMILES: CC1(C)[C@H](C(=O)O[C@H](C#N)c2cccc(Oc3ccccc3)c2)[C@@H]1C=C(Br)Br
- outcome [1]: inactive
- AC50 [2]: 2.27 µM (active)
- outcome (rat CYP2C6, gene 293989): inactive
- outcome (rat CYP3A1, gene 25642): inactive
- AC50 [3]: 15 µM (active)
- AC50 [4]: 3.1 µM (active)
- AC50 [5]: 7.16 µM (active)
- AC50 [6]: 8.89 µM (active)
- AC50 [7]: 3.86 µM (active)
- AC50 [8]: 3.71 µM (active)
- AC50 [9]: 15 µM (active)
- AC50 [10]: 5.29 µM (active)
- outcome [11]: inactive
- outcome [12]: inactive
- AC50 [13]: 0.853 µM (active)

SMILES: Cc1nc(-c2ccc3c(c2)CCN(CCC2CCC(NC(=O)/C=C/c4ccc(F)cc4)CC2)CC3)no1 (stereo not given)
- outcome [14]: inactive

SMILES: CC(C)(c1ccc(O)cc1)c1ccc(O)cc1
- outcome [15]: inactive
- outcome [16]: inactive
- outcome [17]: inactive
- AC50 [14]: 7.41 µM (active)

SMILES: CCCN(C1CCN(C(=O)C2CCNCC2)CC1)[C@@H]1CCc2ccc(OC)cc2C1
- AC50 [18]: 35.2 µM (active)

SMILES: CCCCCCCCCCCCCC[P+](CCCC)(CCCC)CCCC
- AC50 [15]: 9.76 µM (active)
- AC50 [16]: 14.5 µM (active)

SMILES: CCCCCCCCCCCCCCCCOS(=O)(=O)O
- AC50 [18]: 16.8 µM (active)
- AC50 [17]: 6.6 µM (active)
